Screening data deposited in PubChem by National Center for Advancing Translational Sciences (NCATS).
Rows were chosen to be rich in hits. Some 2.4% of all compounds tested hit in one or more screens of this group.
Rango-impB inh: Rango-importin beta binding inhibition; Q14974; Rango CFP/YFP FRET sensor + importin beta, 45 min; Potency, µM (doses to about 92.2 µM), for the others: at the top dose inhibition of complex formation; 340,000 compounds, 0.031% hits;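 further: 0% = DMSO wells and 100% = buffer wells lacking importin beta; nearly all actives have a fitted effect of over 15% in size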
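Inhibition scored from the CFP 486 nm/YFP 530 nm FRET ratio 45 min after adding 0.125 microM importin beta to 50 nM Rango biosensor preincubated 5 min with compound (room temperature, PBS with DTT, Tween-20, BSA). No-importin wells as positive control.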
TDP1 block: inhibitors of human tyrosyl-DNA phosphodiesterase TDP1. Q9NUW8. recombinant TDP1, AlphaScreen DNA substrate cleavage. Potency, µM (doses to about 130 µM), for inactives: at the top dose activity change, negative = inhibition, usual class: inhibitors. 350,000 compounds, 0.28% hits; active means well fitted curve in the direction sought with a large enough effect; inconclusive means small, poorly fitted or top-dose-only effect, or another doubt; inactive means no such curve, though single readings can be large; an effect the other way counts as inactive or inconclusive; further: on the % scale 0 is the no-effect control and ±100 the full control effect; nearly all actives have a fitted effect of over 40% in size
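E. coli-derived human Tdp1, 1 nM final. Cpd preinc 15 min RT; substrate 15 nM final, 5 min RT; AS bead mix 10 ug/ml final, 10 min RT. Signal loss = tyrosine-FITC cleavage. No-enzyme wells = max signal.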
TSG101-PTAP inh: blocks PTAP/TSG101 interaction to inhibit HIV-1 budding; Q99816; Fluorescence polarization, FITC-PTAP peptide / Tsg101 binding; Potency, µM (series often up to 115 µM), without a hit: top-dose activity change, negative = inhibition, usual class: inhibitors; 340,000 tested, under 10 active; AID 493005; active means well fitted inhibition curve with a large enough effect in the main read-out, with a control signal flat, not every such curve was filed as active; inconclusive means small, poorly fitted or top-dose-only effect, or effect the other way, or a change in a side signal; inactive means no such curve, though single readings can be large or run the other way; further: % of control where 0% means no effect
Target sequence (Q99816 whole entry, looked up): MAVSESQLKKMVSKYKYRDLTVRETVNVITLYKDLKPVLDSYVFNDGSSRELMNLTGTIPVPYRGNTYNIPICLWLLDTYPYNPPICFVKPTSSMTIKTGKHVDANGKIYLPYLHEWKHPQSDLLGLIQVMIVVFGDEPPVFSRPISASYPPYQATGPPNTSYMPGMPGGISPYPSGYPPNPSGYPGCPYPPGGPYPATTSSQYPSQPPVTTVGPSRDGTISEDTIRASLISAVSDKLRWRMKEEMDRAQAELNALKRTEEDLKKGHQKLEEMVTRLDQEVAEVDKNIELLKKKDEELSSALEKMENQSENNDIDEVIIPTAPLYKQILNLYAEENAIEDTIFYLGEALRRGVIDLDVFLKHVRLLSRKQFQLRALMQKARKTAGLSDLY
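Fluorescence polarization binding of Tsg101 binding domain (10 uM final) to FITC-labeled PTAP peptide (50 nM final) in HEPES pH 7.5 buffer with NaCl, Tween 20, EDTA, TCEP. Compounds added before peptide; binding 20 min at RT.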
12-LOX inh: inhibitors of human 12S-lipoxygenase ALOX12; P18054; purified 12hLO, xylenol orange hydroperoxide absorbance; Potency, µM (doses to about 108 µM), inactives show at the top dose activity change, negative = inhibition, hits mostly inhibitors; 580,000 compounds, 1.1% hits; AID 1671190; active means well fitted curve in the direction sought with a large enough effect; inconclusive means small, poorly fitted or top-dose-only effect, or another doubt; inactive means no such curve, though single readings can be large; an effect the other way counts as inactive or inconclusive; further: on the % scale 0 is the no-effect control and ±100 the full control effect
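Hydroperoxide product was detected by ferrous iron/xylenol orange as the 573 to 405 nm absorbance ratio. Arachidonic acid at 40 uM (final) was turned over for 30 min at room temperature by 150 nM human 12hLO, pH 7.0 Hepes buffer, after 15 min compound preincubation.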
Rango release inh: inhibition of RanGTP-driven Rango-importin beta dissociation. O95149+P62826. Biochemical FRET Rango-importin beta, RanGTP-induced dissociation. Potency, µM (top dose mostly 46.1 µM), inactives show at the top dose activity change, negative = inhibition. 340,000 compounds, 0.071% hits. AID 540253; further: % of control where 0% means no effect; nearly all actives have a fitted effect of over 45% in size
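Compounds preincubate 5 min with complex of recombinant Rango and importin beta in PBS with 1 mM DTT. Ran (0.6 uM) loaded with 2 mM GTP plus 0.2 uM RCC1 starts dissociation; FRET is recorded 45 min later.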
ClpP mod: qHTS Assay for Activators of ClpP; 340,000 compounds, 1.9% hits; purified B. subtilis ClpP, FRET peptide cleavage, 20 min; Potency, µM (titrated, usually from 57.5 µM), for inactives: at the top dose activity change, negative = active; AID 651965, 2013; active means well fitted falling curve with a large enough effect; inconclusive means small, poorly fitted or top-dose-only effect; inactive means no such curve, though single readings can be large or run the other way; further: the source files actives as falling curves though it sought activators and does not explain the sign; nearly all actives have a fitted effect of over 65% in size
Target sequence (P80244 whole entry, looked up): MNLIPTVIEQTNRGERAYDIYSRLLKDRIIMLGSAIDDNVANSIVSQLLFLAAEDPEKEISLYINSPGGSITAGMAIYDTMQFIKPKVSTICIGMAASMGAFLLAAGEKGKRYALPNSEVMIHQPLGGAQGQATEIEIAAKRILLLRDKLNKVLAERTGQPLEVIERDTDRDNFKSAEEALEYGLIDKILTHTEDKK
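Buffer: 100 mM Tris/HCl pH8, 100 mM KCl, 0.05% low protease BSA, 2.5% glycerol, 0.01% Tween-20. ClpP 10 microg/mL final; 20 min RT; delta FRET normalized to ADEP and DMSO controls.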
An asterisk follows results filed as active; ? = inconclusive; . = not tested or not shown; ! = a repeat was not active; [ ] = dose if it differs, or a comment. Unless noted, the call rests on the fitted dose curve. Potency means the concentration at half of the fitted maximal effect.

SMILES	Rango-impB inh	TDP1 block	TSG101-PTAP inh	12-LOX inh	Rango release inh	ClpP mod
CC1=C(C(=O)OCc2ccccc2)C(/C=C/c2ccccc2)NC(=S)N1 (stereo not drawn)	-1%	5%	0%	18µM*	2%	4%
C[S+](=O)([O-])N1CCCC2(C1)C(=NC1CCCC1)NC(=O)N2c1cc(F)cc(F)c1 (stereo not drawn)	.	.	.	89µM*	.	.
COc1ccccc1CNC(=O)CS(=O)Cc1nc(-c2ccc(OC)c(OC)c2)oc1C (stereo not drawn)	2%	5%	-2%	-14%	-23%	32µM*!
COC(=O)c1ccc(-c2ccc(C(c3c(C)[nH][nH]c3=O)c3c(C)[nH][nH]c3=O)o2)cc1	1%	-11%	-4%	35µM*	2%	.
Cc1nc(CN2C(=O)COc3ccc(S(=O)(=O)NC4CCC(C)CC4)cc32)no1 (stereo not drawn)	.	.	.	-6%	.	.
CCC(C)Nc1nc(Cl)nc(NCCOc2ccccc2)n1 (stereo not drawn)	8%	3%	-3%	-19%	0%	28µM*
COc1ccccc1/C=C/C(=O)OCCN1CCOCC1	0%	7%	-6%	-15%	4%	25µM*
Nc1nc2c(s1)C(c1cccc(Cl)c1Cl)CC(=O)N2 (stereo not drawn)	.	.	.	20µM*	.	.
C(=N\C(/N=C/c1ccco1)c1ccco1)/c1ccco1	?	-12%	-7%	10%	-14%	16µM*
Cc1noc([C@@H]2CN(Cc3ccccc3C(F)(F)F)C[C@H]2CO)n1	.	.	.	5%	.	.
CN(C)[C@@H]1CN(Cc2ccc(Br)o2)CC[C@@H]1CNC(=O)C1CC1	.	.	.	26%	.	.
O=C(Nc1cccc2ccccc12)O[C@@H]1CO[C@H]2[C@@H]1OC[C@@H]2NC(=S)Nc1ccc(Cl)cc1	.	.	.	35µM*	.	.
N#Cc1cc2cc3c(cc2nc1SCC(=O)N1CCOCC1)OCCO3	-5%	.	0%	11%	-3%	.
CCOC(=O)c1[nH]c2ccccc2c1NC(=O)CCN1CC(C)OC(C)C1 (stereo not drawn)	-4%	4%	-4%	0%	3%	-22%
CCN1CCc2c(sc3c2c(NCc2ccco2)nc2nnnn23)C1	?	-10%	-16%	1%	?	13µM*
C=CCN(c1nc(C)c(Br)c(OC)n1)S(=O)(=O)c1ccc(C)cc1	1%	50µM*	-3%	?	28%	2%
Clc1ccc(COc2ccc(-n3cnnn3)cc2)cc1Cl	.	.	.	8%	.	.
O=C(Nc1nnc(COc2ccc(Cl)cc2)s1)c1ccco1	0%	79µM*	-1%	45µM*	1%	1%
CC(C)Oc1cccc(C(=O)NC(=S)Nc2ccc(Cl)c(C(=O)O)c2)c1	-1%	0%	-6%	?	5%	6%
c1ccc(CCCNc2nc(Nc3ccccc3)c3nccnc3n2)cc1	.	.	.	7%	.	.
O=C(CSc1nc(-c2cccs2)cc(C(F)(F)F)n1)NCc1ccccc1	-3%	0%	-4%	13%	-10%	35µM*
CC(C)=NNC(=O)CN1C(=O)NC2NC(=O)NC21 (stereo not drawn)	0%	3%	0%	-17%	11%	28µM*
Cc1ccccc1NC(=O)CN1C(=O)S/C(=C\c2cccn2-c2cccc(C(=O)O)c2)C1=O	0%	50µM*	-2%	67%	-11%	-3%
Cc1ccc(NC(=O)CCNC(=O)c2ccccc2Cl)cc1S(=O)(=O)N1CCCCCC1	9%	0%	-9%	-13%	0%	-1%
CN(CC1CCOCC1)C(=O)Nc1ccc(C(F)(F)F)cc1	.	.	.	-6%	.	.
SMILES	Rango-impB inh	TDP1 block	TSG101-PTAP inh	12-LOX inh	Rango release inh	ClpP mod
CN(CCc1ccccn1)C(=O)C1CCN(C(=O)N2CC3CC(C2)[C@H]2CCCC(=O)N2C3)CC1 (stereo partly drawn)	.	.	.	27%	.	.
Cc1cc(C)n(Cc2ccc(C(=O)Nc3ccc(Br)cc3C)o2)n1	1%	3%	-2%	35µM*	-2%	-2%
CC1Sc2ccc(C(=O)NNC(=O)CSc3cccc4cccnc34)cc2NC1=O (stereo not drawn)	.	.	.	7.9µM*	.	.
COc1ccc(/C=C(/C#N)C(=O)c2c(Cl)cccc2Cl)cc1	.	.	.	6.3µM*	.	.
Cc1cccc(C)c1-c1cc(C(=O)N2CCOCC2)c2cnn(C)c2n1	.	.	.	4%[6.33 µM]	.	.
O=C(/C=C/c1ccccc1)c1ccccc1	3%	6%	0%	3%	6%	0%
Cc1ccccc1CCNC(=O)c1cc(C2CC2)nc2c1cnn2C(C)C	-2%	-6%	-2%	0%	-3%	3%
Cc1ccc(Cl)cc1N1CCN(C(=O)C2CCN(c3nnc(-n4c(C)ccc4C)s3)CC2)CC1	.	.	.	11%	.	.
COc1ccc(C(=O)O)cc1NC(=S)NC(=O)C(c1ccccc1)c1ccccc1	1%	7%[56.1 µM]	1%	35µM*	0%	4%
CCOC(=O)c1c(C)[nH]c(C)c1C(=O)COC(=O)c1ccccc1O	1%	0%	-2%	?	1%	1%
O=C(/C=C/Nc1ccc(Cl)c(C(F)(F)F)c1)c1ccc(Cl)cc1	.	.	.	15%	.	.
N#Cc1c(-c2cccc(Br)c2)cc(-c2cccnc2)nc1N	?	-6%	-4%	-3%	-26%	32µM*
COc1cc(SC)ccc1C(=O)OCC(=O)NC(=O)NC(C)C	2%	-2%	-2%	0%	8%	.
CCNC(=O)NC(=O)C(C)Nc1ccc2oc(C3CC3)nc2c1 (stereo not drawn)	.	.	.	1%	.	.
COc1ccc(C(=O)c2sc(Nc3ccc(NC(C)=O)cc3)nc2C)cc1	?	.	-2%	-26%	-23%	0%
Oc1ccc(-c2nc(-c3ccccc3)c(-c3ccc(Br)cc3)[nH]2)cc1	.	.	.	?	.	5%
CC(C)N1C(=O)S/C(=C/c2cn(CC#N)c3ccccc23)C1=O	.	.	.	4.5µM*	.	.
O=C(Cc1ccc(S(=O)(=O)N2CCCC2)s1)N1CCN(c2ccccc2)CC1	?	.	1%	0%	-12%	.
CNC(=O)C(C)OC(=O)c1nn(-c2ccccc2)c(=O)c2ccccc12 (stereo not drawn)	.	.	.	-5%	.	.
COc1cccc(CNC(=O)Nc2c(N3CCCC3)c3ccccc3oc2=O)c1	.	.	.	-19%	.	.
Nc1c(S(=O)(=O)c2cccs2)c2nc3ccccc3nc2n1Cc1ccc2c(c1)OCO2	-2%	1%	-5%	?	1%	14µM*
COC(=O)[C@@]12CCCN1[C@H](c1ccc(-c3cccc(Cl)c3)c(OC)c1)[C@H]1C(=O)N(C)C(=O)[C@H]12	-4%	5%	1%	-16%	-4%	2%
CN(C)c1ccc(-c2noc(C3CCN(S(=O)(=O)c4cccc(Cl)c4)CC3)n2)cc1	-2%	1%	-5%	-12%	-6%	20µM*
Cc1ccc(-c2cc(C(=O)N3CCN(c4ccc(F)cc4)CC3)c3ccccc3n2)o1	0%	-2%	-8%	14µM*	6%	?
